Bioassay records: PubChem, National Center for Advancing Translational Sciences (NCATS)
This is a sample that favours compounds with a hit; in the whole collection about 18% have one here.
PLK1 PBD inh: blocks phosphopeptide binding to human PLK1 polo-box domain; P53350; Plk1 PBD binding of FITC phosphopeptide, fluorescence polarization; Potency, µM, without a hit: max response, negative = inhibition, hits mostly inhibitors; 360,000 tested, 2.8% active; note: series mostly up to about 57 µM; nearly all actives have a fitted effect of over 65% in size
KAT2A inh: blocks human GCN5L2 histone acetyltransferase. Q92830. GCN5L2 HAT assay, ThioGlo1 CoA-SH fluorescence. Potency, µM (top dose mostly 58.9 µM), without a hit: top-dose activity change, negative = inhibition, usual class: inhibitors. 390,000 tested, 0.21% active
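Compounds, pin-transferred from DMSO stocks, meet 20nM GCN5L2 for 15 min before the reaction begins with H3(1-25) peptide (75uM) and acetyl-CoA (70uM). Thiol-reactive ThioGlo1 reports CoA release over 20 min at room temperature.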
DT40 TDP1 no CPT: qHTS for Inhibitors of human tyrosyl-DNA phosphodiesterase 1 (TDP1): qHTS in cells in absence of CPT; 420,000 tested, 15% active; Potency, µM (doses to about 46.2 µM), without a hit: top-dose activity change, negative = growth inhibition, actives largely listed as inhibitors; DT40 Tdp1-/- hTDP1 cells, no CPT, ATP luminescence, 48 h; note: nearly all actives have a fitted effect of over 55% in size
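Luminescent ATP content (CellTiter-Glo) served as the growth readout. Knockout chicken DT40 cells expressing human TDP1 were exposed to compounds without camptothecin for a minimum 48 hr at 37 °C.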
VDR inh: blocks the human vitamin D receptor. VDR-SRC2-3 peptide fluorescence polarization, 2 h. P11473. AID 504847. 400,000 tested, 0.93% active. Potency, µM, for inactives: max response, negative = inhibition, most hits filed as inhibitors
Target sequence (P11473 whole entry, looked up): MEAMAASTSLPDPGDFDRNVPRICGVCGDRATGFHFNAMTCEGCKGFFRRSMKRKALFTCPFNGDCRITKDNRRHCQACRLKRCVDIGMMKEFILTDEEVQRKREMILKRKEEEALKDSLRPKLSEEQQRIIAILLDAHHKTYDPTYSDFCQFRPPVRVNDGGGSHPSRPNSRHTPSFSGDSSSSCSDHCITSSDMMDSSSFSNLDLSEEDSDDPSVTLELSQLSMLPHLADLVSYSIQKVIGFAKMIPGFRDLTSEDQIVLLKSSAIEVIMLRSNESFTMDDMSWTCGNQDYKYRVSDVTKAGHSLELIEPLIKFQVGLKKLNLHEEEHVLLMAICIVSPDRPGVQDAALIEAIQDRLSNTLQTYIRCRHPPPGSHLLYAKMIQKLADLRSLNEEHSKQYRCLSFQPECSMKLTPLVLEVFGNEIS
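VDR–SRC2-3 interaction, FP format. Cmpds 23 nl via pintool, brief spin, 2 h ambient incubation.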
TDP1 inh: blocks human tyrosyl-DNA phosphodiesterase 1; Q9NUW8; recombinant TDP1, AlphaScreen DNA substrate cleavage; Potency, µM (top dose mostly 130 µM), for inactives: top-dose activity change, negative = inhibition, actives largely listed as inhibitors; 350,000 tested, 0.28% active; note: nearly all actives have a fitted effect of over 40% in size
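AlphaScreen read-out: signal falls as enzyme removes the 3' tyrosine-FITC from a 5'-biotinylated DNA oligo (15 nM, 5 min, RT). Enzyme was E. coli-made recombinant Tdp1 at 1 nM, exposed to compound for 15 min beforehand; beads 10 ug/ml, 10 min.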
DT40 TDP1 CPT: DT40-hTDP1 cell growth loss with CPT. Potency, µM (titrated, usually from 46.2 µM), for inactives: at the top dose activity change, negative = growth inhibition, actives largely listed as inhibitors. 420,000 tested, 12% active. AID 686979. chicken DT40 Tdp1-/-;hTDP1 cells + 20 nM CPT, ATP luminescence, 48 h; note: nearly all actives have a fitted effect of over 55% in size
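Cell growth measured by CellTiter-Glo luminescence after a minimum 48 h, 37 C compound exposure with 20 nM CPT in Tdp1-knockout DT40 cells stably expressing hTDP1, seeded 400/well; qHTS titration format.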
Starred values were filed as active, the others as inactive; ? = inconclusive; . = no result shown; [ ] = dose if it differs, or a comment. Calls come from the whole dose curve; as a rule, active = well fitted curve in the direction sought with a large enough effect; inconclusive = small, poorly fitted or top-dose-only effect, or another doubt; inactive = no such curve, though single readings can be large; an effect the other way counts as inactive or inconclusive. % is set by controls: 0 for no effect and ±100 for the full control effect; potency is the fitted concentration of half-maximal effect.

SMILES | PLK1 PBD inh | KAT2A inh | DT40 TDP1 no CPT | VDR inh | TDP1 inh | DT40 TDP1 CPT
COC(=O)[C@@]1(Cc2ccc(OC)cc2)[C@H]2c3cc(C(=O)N(C)C)n(Cc4ccc(C(F)(F)F)nc4)c3C[C@H]2CN1C(=O)c1ccccc1 | . | . | . | . | 18% | .
CC(C)(C)OC(=O)N(CCc1ccccc1)Cc1ccccc1OCc1cccc(NC(=O)C2CCC2)c1 | 3% | . | 13µM* | -7% | . | 16µM*
CCOC(=O)c1sc(N2C(=O)C(O)=C(C(=O)c3ccco3)C2c2ccc([N+](=O)[O-])cc2)nc1C (stereo not drawn) | 30µM* | . | -4% | 89µM* | . | 16%
Cc1ccc(-c2nc(N3CCN(S(=O)(=O)c4ccc(F)cc4)CC3)c3ccc(Cl)cc3n2)cc1 | . | . | . | -34% | 0% | .
COc1ccc(Nc2nc3ccccc3c(=O)[nH]2)cc1 | 24µM* | -4% | ? | ? | -1% | ?
COc1ccccc1CCc1nnc(CCC(=O)NCCC2CCCCO2)o1 (stereo not drawn) | 2% | . | -28% | . | . | -25%
COCCn1c(CN2CCN(c3cccc(Cl)c3)CC2)nc2c1c(=O)n(C)c(=O)n2C | -15% | -6% | 13µM* | -2% | 4% | 8.2µM*
CCc1nnc(SCc2ccc([N+](=O)[O-])cc2)nc1CC | -15% | . | -26% | -16% | . | -17%
C#CCN(C[C@H]1[C@H](OC(=O)NCCCCCC)[C@H](OC(=O)NCCCCCC)C[C@@H](C(=O)OC)[C@H]1C(=O)OC)S(=O)(=O)c1ccc(C)cc1 | -11% | . | 5.8µM* | . | . | 4.1µM*
CCn1nnc(NC(=S)NC(=O)c2ccc(-c3cccc(Cl)c3)o2)n1 | 21µM* | -6% | -9% | -21% | . | 11%
C[C@@H]1CN([C@@H](C)CO)C(=O)c2cc(N(C)C)ccc2O[C@@H](C)CCCCO[C@@H]1CN(C)Cc1ccc2c(c1)OCO2 | -22% | . | 16µM* | . | . | 16µM*
CC(Nc1ccc(Cl)cc1)c1cc(Cl)ccc1O (stereo not drawn) | 1% | -8% | 18µM* | 19% | 5% | ?
COc1cc(/C=N/NC(=O)c2cc3ccccc3[nH]2)ccc1O | 2% | -5% | -2% | -4% | . | 4%
Cc1ccnc(NC(=O)CN(C)S(=O)(=O)c2cccc3nsnc23)c1 | -11% | -18% | 7.3µM* | -3% | 3% | ?
COCCNC(=O)CN(Cc1ccc(F)cc1)C(=O)CCC(=O)Nc1nccs1 | 3% | -6% | -4% | -9% | 10% | -15%
COc1cc(-c2nc(-c3ccccc3)c(-c3cc([N+](=O)[O-])ccc3C)[nH]2)cc(OC)c1OC | -2% | -3% | 16µM* | 5% | -5% | 18µM*
COC(=O)N/N=C\c1cc(Br)ccc1OCc1ccccc1 | -7% | -6% | ? | -14% | 6% | ?
O=C(c1ccc(N2CCN(C(=O)c3ccccc3Br)CC2)cc1)c1cccc(F)c1 | 6% | 1% | 26µM* | 32% | 6% | 16µM*
Cn1cccc1C(=O)N1CCC[C@@]2(CCN(Cc3ccccc3)C2)C1 | . | -1% | -18% | ? | . | -6%
N#CC(=C(O)CN1CCN(c2ccccc2F)CC1)c1nc(-c2ccc(Cl)cc2)cs1 | -15% | . | -28% | 1% | . | -7%
Fc1ccccc1N1CCN(C2CCCN(Cc3cccc(C(F)(F)F)c3)C2)CC1 (stereo not drawn) | 2% | -3% | 16µM* | -14% | . | ?
Cc1cc(Br)c(NC(=O)COC(=O)C2CCCCC2)c(Br)c1 | 0% | -12% | 6% | 12% | -1% | 4%
Cc1cc(Nc2cccc(Br)c2)n2c(nc3ccccc32)c1C#N | . | 0% | . | 13% | 5% | .
O=S(=O)(c1ccc(Cl)cc1)c1nc(-c2cccs2)oc1SCc1ccc(F)cc1 | . | -6% | ? | 11% | 0% | 21µM*
COC(=O)c1ccccc1NC(=O)Cn1c(-c2nonc2N)nc2ccccc21 | -6% | -4% | 0.71µM* | -6% | -1% | 0.79µM*
SMILES | PLK1 PBD inh | KAT2A inh | DT40 TDP1 no CPT | VDR inh | TDP1 inh | DT40 TDP1 CPT
COC(=O)c1ccc(NC(=O)CC2C(=O)N(c3ccc(Cl)cc3)C(=O)N2Cc2ccco2)cc1 (stereo not drawn) | . | -6% | 18µM* | 14% | 11% | 16µM*
CCC(=O)Nc1nc(C)c(-c2csc(Nc3ccc(C(=O)O)cc3)n2)s1 | ? | -5% | -26% | -15% | . | -1%
CSc1ccc(CNC(=O)Cc2csc3ccccc23)cc1 | . | 4% | ? | 17% | 3% | ?
COc1ccc(CCN2CCC(CNC(=O)c3cnn(-c4ccccc4)c3C3CCN(C(=O)OC(C)(C)C)CC3)CC2)cc1 | . | 45% | 8.2µM* | 12% | -1% | 12µM*
CC(C)NC(=O)CN(Cc1ccc(F)cc1)C(=O)CCC(=O)Nc1ccccn1 | 3% | -2% | -2% | -1% | 0% | 3%
Cc1cc(C)c(C(=O)NC2CCCc3c2cnn3-c2ccc(C)c(C)c2)c(=O)[nH]1 (stereo not drawn) | -12% | -14% | -12% | -18% | 2% | -12%
CCc1nc2ccc(C(=O)NCCCn3ccnc3)cn2c1N(C)Cc1ccc(OC)cc1 | 0% | . | 15µM* | . | . | ?
COC(=O)C1CCN(Cc2cn(Cc3ccccc3)nc2-c2cc3ccccc3o2)CC1 | -1% | ? | 26µM* | -7% | 3% | ?
Cc1ccccc1CN1CCN(c2nc3ccccc3s2)CC1 | 2% | 16% | -15% | 24% | . | 18µM*
Cc1ccc(-n2c(COCC(=O)O)nc3cccnc32)cc1 | . | 1% | 3% | 11% | -1% | 2%
COCC(=O)N1CCC(Oc2ccc(C(=O)N3CCSCC3)cc2)CC1 | -3% | 2% | 5% | -7% | 3% | -8%
CC1CN(C(=O)CCC(=O)N2CCN(c3cccc(C(F)(F)F)c3)CC2)c2ccccc2O1 (stereo not drawn) | -9% | -11% | 21µM* | 3% | 5% | 18µM*
Cc1c(Cl)cccc1NC(=O)c1ncn(-c2ccccc2)n1 | . | -14% | -5% | 2% | 8% | -17%
CC1Cc2ccccc2N1S(=O)(=O)c1nnc(NC(=O)c2cccc(F)c2)s1 (stereo not drawn) | . | 3% | ? | -1% | 8% | ?
CCc1cccc(C)c1NC(=O)CN(C)S(=O)(=O)c1ccc(-c2ccc(=O)[nH]n2)s1 | -3% | 0% | -18% | 2% | 2% | -5%
O=C(/C=C/c1ccccc1)NCCS(=O)(=O)N1CCN(c2ccc(F)cc2)CC1 | -3% | -15% | -15% | -21% | 0% | -24%
